Results on 21 molecules are retold here after PubChem BioAssay (EPA / NIEHS).

Results filed as inconclusive are left out. The source made the active and inactive calls. The calls were made as follows: active = hit-call score of the fitted dose curve at least 0.9, where 1 is the maximum; inconclusive = response in the unintended direction; inactive = score below 0.9.

Read-out in this assay: HMG-CoA synthase (HMGCS2), HMGCS2 (gene 3158)
The assay is described as follows: CLD_HMGCS2_48hr: CellzDirect (CLD) Gene Expression Assay for HMG-CoA synthase (HMGCS2) at 48 hours (AID 2283711). The method, then:
CLD_48hr is a cell-based, multiplexed-readout assay that uses hepatocyte, a human liver primary cell, with measurements taken at 48 hours after chemical dosing in a 96-well plate.CLD_HMGCS2_48hr is one of 16 assay component(s) measured or calculated from the CLD_48hr assay. It is designed to make measurements of mRNA induction, a form of inducible reporter, as detected with chemiluminescence signals by Quantitative Nuclease Protection Assay (qNPA) technology.Data from the assay component CLD_HMGCS2_48hr was analyzed at the endpoint, CLD_HMGCS2_48hr, in the positive analysis fitting direction relative to DMSO as the negative control and baseline of activity. Using a type of inducible reporter, gain-of-signal activity can be used to understand changes in the reporter gene as they relate to the gene HMGCS2. Furthermore, this assay endpoint can be referred to as a primary readout. To generalize the intended target to other relatable targets, this assay endpoint is annotated to the lyase intended target family, where subfamily is HMG-CoA synthase.
Human hepatocyte cultures were treated daily for two consecutive days with fresh dosing solutions containing appropriate concentrations of the 320 ToxCast chemicals (chemical identities were blinded to CellzDirect and other ToxCast collaborators), vehicle control (0.2% DMSO), and positive control inducers as summarized in Table 1. Due to the large number of treatment groups and chemicals examined, the ToxCast chemicals were divided into two groups (spanning two independent cultures of hepatocytes from separate donor preparations (Hu778: ToxCast plates 1 and 2; Hu776: ToxCast plates 3 and 4). Each preparation of human hepatocyte cultures was treated with respective vehicle control, medium only control, set of six positive controls/reference chemicals for the five hepatic receptor pathways, and a subset of eight of the ToxCast chemicals (indoxacarb, pyrithiobac-sodium, norflurazon, cyhalofop-butyl, methomyl, thiram, acetochlor, and propiconazole). These replicate data, coupled with internal replicates designed within the blinded ToxCast chemical library, provided additional data to evaluate interindividual differences between hepatocyte preparations and their potential impact on chemical profiles.Cell morphology and integrity were evaluated using phase-contrast microscopy as an indicator of hepatocyte cell health (Tyson & Green, 1987). Cultures for each treatment group (i.e., media, vehicle [0.2% DMSO], positive control inducers [multiple concentrations], and the ToxCast chemicals [multiple concentrations]) were observed and cell morphology was assessed relative to vehicle control cultures at each harvest time point (0, 6, 24, or 48 h). […] Images were evaluated at the conclusion of the study to assess changes in cell integrity and account for the effects of chemical exposure on uncharacteristic changes in concentration-dependent gene expression profiles. The results from these determinations of apparent cytotoxicity were annotated (yes/no) alongside the corresponding qNPA data for reference.At the conclusion of each treatment period, hepatocyte cultures (96-well) were washed with 1 volume of HBSS, lysed by addition of 25 ul ArrayPlate lysis buffer (HTG, Tucson, AZ), and 70 ul/well of Denaturation Oil, denatured by incubation at 95C for 10 min, and frozen at approximately -70C until analysis by nuclease protection assay (qNPA) (Roberts et al., 2007). For qNPA analysis, cell lysates were thawed at 50C for approximately 30 min, qNPA probes were added, and samples were incubated at 95C for 10 min to begin the detection process by denaturing the target RNA, dissociating the duplexes and secondary structure hybridization. At the conclusion of the hybridization period, S1 nuclease reagent was added to each sample to digest all nonprotected nucleotides at 50C for 60-90 min. […]
For `CS(=O)(=O)c1ccc(C(=O)C2C(=O)CCCC2=O)c([N+](=O)[O-])c1`, the result was inactive.

Turning to `O=P(O)(O)CCCl`, the AC50 was 0.456 nM (active).

For `CCOP(=O)(OCC)Oc1nc(Cl)c(Cl)cc1Cl`, the result was inactive.

Consider `COC(=O)NS(=O)(=O)c1ccc(N)cc1`, for which the molecule was called inactive.

Regarding `CCOc1nc(F)cc2nc(S(=O)(=O)Nc3c(Cl)cccc3Cl)nn12`, the result was inactive.

For `COc1cc(OC)nc(NC(=O)NS(=O)(=O)c2ncccc2OCC(F)(F)F)n1`, the molecule was classed as inactive.

Consider `COC(=O)NC(=S)Nc1ccccc1NC(=S)NC(=O)OC`, for which the outcome was inactive.

Take `CC1(C)C(C(=O)OC(C#N)c2cccc(Oc3ccccc3)c2)C1(C)C` (stereo unspecified): the call was inactive.

Take `COCC(=O)N(c1c(C)cccc1C)C(C)C(=O)OC` (stereo unspecified): the outcome was inactive.

As for `Nc1c(Cl)c(F)nc(OCC(=O)O)c1Cl`, the result was inactive.

For `CCOC(=O)C(C)OC(=O)c1cc(Oc2ccc(C(F)(F)F)cc2Cl)ccc1[N+](=O)[O-]` (stereo unspecified), the AC50 is 241 nM (active).

With `CNC(=O)N(C)c1nnc(C(C)(C)C)s1`, the molecule was classed as inactive.

Regarding `Cc1c(COC(=O)[C@@H]2[C@H](/C=C(\Cl)C(F)(F)F)C2(C)C)cccc1-c1ccccc1`, the molecule was classed as inactive.

Regarding `CCCN(CC)CC1COC2(CCC(C(C)(C)C)CC2)O1` (stereo unspecified), the outcome was inactive.

In the case of `O=C(O)c1c(Cl)ccc2cc(Cl)cnc12`, the outcome was inactive.

In the case of `CCOc1nc(C(Cl)(Cl)Cl)ns1`, the outcome was inactive.

As to `CC(C)N1C(=O)c2ccccc2NS1(=O)=O`, the call was inactive.

As for `CCCC(=NOCC)C1=C(O)CC(CC(C)SCC)CC1=O` (stereo unspecified), the molecule was called inactive.

For the molecule `CS(=O)(=O)c1cc(C(F)(F)F)ccc1C(=O)c1cnoc1C1CC1`, the result was inactive.

For `Cc1cc(C)nc(Nc2ccccc2)n1`, the outcome was inactive.

For `COc1ccc(-c2ccccc2)cc1NNC(=O)OC(C)C`, the result was inactive.
